Assay outcomes (PubChem)
Most compounds without a hit are left out; they make up all but 4.6% or so of the library.
D1 agonist – Allosteric Agonists of the Human D1 Dopamine Receptor: qHTS | D(1A) dopamine receptor (Homo sapiens), P21728 | HEK293 T-REx D1 cells, calcium flux, agonist mode | activation, % at 2 µM | 360,000 compounds, 1% hits | AID 504660, 2011; in the data active = activation above about 30%
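Tetracycline-induced HEK293 TREx D1 cells, force-coupled to calcium signalling, were dye-loaded with a no-wash calcium kit. Compound was pin-added after a 10 s baseline. Fluorescence was read kinetically at 1 cycle/s for 180 s, with calcium rises flagged as agonism.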
TRHR agonist-1 – qHTS for Small Molecule Agonists and Allosteric Enhancers of Human TRH Receptor: Primary Screen for Agonists | 360,000 compounds, 0.18% hits | TRHR cells, calcium flux fluo-8, FDSS agonist mode | Thyrotropin-releasing hormone receptor (Homo sapiens), P34981 | activation, % at 2 µM; in the data active = activation above about 30%
Target sequence (P34981 whole entry, looked up): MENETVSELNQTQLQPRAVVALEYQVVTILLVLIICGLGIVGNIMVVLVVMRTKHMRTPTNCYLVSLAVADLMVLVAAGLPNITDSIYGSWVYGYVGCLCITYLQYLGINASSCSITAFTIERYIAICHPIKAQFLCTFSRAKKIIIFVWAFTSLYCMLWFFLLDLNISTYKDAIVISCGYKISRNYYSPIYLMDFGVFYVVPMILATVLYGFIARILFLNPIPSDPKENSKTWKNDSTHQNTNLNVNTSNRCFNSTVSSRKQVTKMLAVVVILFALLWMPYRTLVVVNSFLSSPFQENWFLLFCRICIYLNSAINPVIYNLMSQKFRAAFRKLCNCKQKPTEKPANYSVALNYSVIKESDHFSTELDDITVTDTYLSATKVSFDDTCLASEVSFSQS
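In this calcium-flux screen, cells bearing human TRHR are dye-loaded with fluo-8, baselined for 10 cycles, then exposed to library compounds; positive kinetic calcium responses during the agonist phase mark hits, with TRH as control.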
Epigenetic derep – Quantitative High-Throughput Screen for Regulators of Epigenetic Control | murine LDR cells, GFP reporter derepression, 30 h | Potency, µM (series often up to 53.9 µM), usual class: activators | 280,000 compounds, 0.2% hits | AID 1865, 2009; also: nearly all actives have a fitted effect of over 60% in size
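Reporter derepression read as number of fluorescent GFP-positive objects, 20-120 um in size, counted by laser-scanning cytometer. Mouse LDR line with an epigenetically silenced CMV-GFP locus; compound incubation 30 h, 37 C.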
D1 antagonist – Antagonist of Human D 1 Dopamine Receptor: qHTS | D(1A) dopamine receptor (Homo sapiens), P21728 | HEK293 TREx D1 cells, calcium flux, dopamine EC80; stronger effect = lower value | activity change, negative = inhibition, % at 10 µM | 360,000 compounds, 3.2% hits | AID 504652, 2011; in the data active = activity change below about -30%
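Compound effects on dopamine-evoked calcium signalling were measured in tetracycline-induced HEK293 Trex D1 cells. Dopamine at EC80 followed a 180 s compound pre-read, and fluorescence was tracked kinetically for 180 s more.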
D1 potentiator – Potentiators of Human D1 Dopamine Receptor: qHTS; 360,000 compounds, 0.036% hits; D(1A) dopamine receptor (Homo sapiens), P21728; potentiation, % at 10 µM; HEK293 TREx D1 cells, calcium flux, dopamine EC20 potentiation; in the data active = potentiation above about 30%
TRHR enhancer-1 – qHTS for Small Molecule Agonists and Allosteric Enhancers of Human TRH Receptor: Primary Screen for Enhancers; 360,000 compounds, 0.66% hits; TRHR cells, fluo-8 calcium fluorescence, EC20 TRH enhancement; enhancement, % at 2 µM; in the data active = enhancement above about 30%
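TRHR-expressing cells loaded with fluo-8 calcium dye were read kinetically (ex 480/em 530) during compound addition, then stimulated with an EC20 of TRH (10 nM final). Enhancement of the Gq-mediated intracellular calcium response was scored.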
TRHR enhancer-2 – qHTS for Small Molecule Agonists and Allosteric Enhancers of Human TRH Receptor: Confirmation Screen for Enhancers. 970 tested, under 10 active. activity change, negative = inhibition, % at 46.1 µM. TRH receptor cell assay, enhancer confirmation qHTS. shares compounds with TRHR enhancer-1;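 also: compound effect scored on response to added TRH at EC20 of 10 nM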
TRHR agonist-2 – qHTS for Small Molecule Agonists and Allosteric Enhancers of Human TRH Receptor: Confirmation Screen for Agonists; 970 compounds, 8% hits; TRHR-expressing cells, agonist activation read-out; Potency, µM (titrated, usually from 46.1 µM), usual class: activators; shares compounds with TRHR enhancer-1; AID 493078, 2011; also: nearly all actives have a fitted effect of over 75% in size
Numbers stand for hits; . = inactive; ? = inconclusive; / = no result shown; [ ] = dose if it differs, or a comment. Unless noted, calls follow the shape of the dose curve; as a rule, active = well fitted curve in the direction sought with a large enough effect; inconclusive = small, poorly fitted or top-dose-only effect, or another doubt; inactive = no such curve, though single readings can be large; an effect the other way counts as inactive or inconclusive.

SMILES | D1 agonist | TRHR agonist-1 | Epigenetic derep | D1 antagonist | D1 potentiator | TRHR enhancer-1 | TRHR enhancer-2 | TRHR agonist-2
CC1CCCCN1CCNC(=O)CN1C(=O)COc2ccccc21 (centres undefined) | . | . | . | . | . | 51 | . | .
CCOC(=O)CSc1nnc(CNC(=O)c2ccc(OC)cc2)n1Cc1ccccc1 | . | . | . | . | . | . | / | /
CCc1ccc(CN(C)Cc2nc(-c3cccc(Cl)c3)no2)nc1 | . | . | . | . | . | 48 | . | .
O=C(CCn1c(=O)sc2ccccc21)Nc1ccon1 | . | . | . | . | . | 43 | . | .
Cc1ccc(C(=O)NCc2ccncc2)cc1S(=O)(=O)N1CCOCC1 | . | . | / | . | . | 44 | . | .
CCOc1ccc(N=C2NC(=O)C(CC(=O)Nc3ccccc3)S2)cc1 (centres undefined) | . | . | . | . | . | . | / | /
COc1ccc(C)cc1NC(=O)NCCC1=CCCCC1 | . | . | . | . | . | 43 | . | .
O=C(CN1CCC(Cc2ccccc2)CC1)NCCc1ccc(F)cc1 | . | . | . | . | . | . | / | /
Nc1cc(-c2ccccc2)n2c(n1)nc1ccccc12 | . | . | . | . | . | . | / | /
CCc1noc(C)c1C(=O)N1CCN(S(=O)(=O)c2ccc(C)cc2)CC1 | . | . | / | . | . | . | / | /
COc1ccc(CNS(=O)(=O)c2ccc3c(c2)CC(C)N3C(=O)C2CC2)cc1 (centres undefined) | . | . | / | . | . | . | / | /
CS(=O)(=O)c1ccc(C(=O)NCc2ccc(F)cc2)cc1 | . | . | . | . | . | 60 | . | .
O=C(Cc1ccccc1)N1CCNCC1 | . | . | . | . | . | 55 | . | .
O=C(c1ccc(F)cc1)C1CCN(C(=O)Nc2ccccc2Cl)CC1 | . | . | . | . | . | 50 | . | .
COc1cc(CN2CCNC(=O)C2CC(=O)NC2CCCC2)cc(OC)c1 (centres undefined) | . | . | / | . | . | 58 | . | .
CCOC(=O)c1c(C)oc2nc(C)nc(NCC3CCN(Cc4ccc(Cl)cc4)CC3)c12 | . | . | . | . | . | . | / | /
O=C1/C(=C/c2ccccc2)Nc2ccccc21 | 50 | 50 | . | . | . | . | . | 16µM
Cc1ccc(-n2sc3ccccc3c2=O)cc1 | . | . | . | . | . | . | / | /
O=C(CC1SC(=Nc2ccc(O)cc2)NC1=O)Nc1ccccc1 (centres undefined) | . | . | . | . | . | 53 | . | .
O=C1NC(Cc2c[nH]c3ccccc23)C(=O)N1Cc1cccc2ccccc12 (centres undefined) | . | . | . | . | . | 56 | . | .
O=C(COC(=O)c1ccc(Cl)cc1O)NC(=O)C1CCCCC1 | . | . | . | . | . | . | / | /
O=C(N/N=C\c1c(O)ccc2ccccc12)c1ccc(S(=O)(=O)N2CCCCC2)cc1 | 52 | 60 | . | . | . | . | ? | 18µM
CCOc1ccc(NC(=O)CN2C(=O)C(c3ccccc3)=NC23CCC(C)CC3)cc1 (centres undefined) | . | . | . | . | . | . | / | /
CCC(Sc1nc2ncccc2[nH]1)C(=O)NCCc1ccccc1 (centres undefined) | . | 60 | / | . | . | . | . | .
CN(CC(=O)Nc1ccc(F)cc1F)S(=O)(=O)c1ccc(C(=O)N2CCOCC2)s1 | . | . | . | . | . | . | / | /
SMILES | D1 agonist | TRHR agonist-1 | Epigenetic derep | D1 antagonist | D1 potentiator | TRHR enhancer-1 | TRHR enhancer-2 | TRHR agonist-2
N#Cc1nc(COc2ccccc2)oc1NCCCn1ccnc1 | . | . | . | -33 | . | 57 | . | .
Cn1nc(C(=O)NCc2ccc(F)cc2)cc1C(=O)NCc1ccc(F)cc1 | . | . | / | . | . | 46 | . | .
C/C(CCN1CCCc2nc(C)c(C)cc21)=N\O[C@@H](C)c1cc(-c2c(C)cc(C)cc2C)no1 | / | / | .[10.1 µM] | / | / | / | / | /
CC1=CC(=O)C=C(C)C1=NOS(=O)(=O)c1ccccc1 | . | . | . | . | . | . | / | /
CN(C)c1ccc(-c2nc3ccccc3n2C)cc1 | . | . | . | . | . | . | / | /
CC(C)(C)NCC(O)(c1ccc(Cl)cc1)c1ccc(Cl)cc1 | . | . | . | . | . | . | / | /
Cc1ccc(S(=O)(=O)NCC2CCC(C(=O)NCCc3ccc(Cl)cc3)CC2)cc1 (centres undefined) | . | . | . | . | . | . | / | /
COCc1cc(C)nc(SCC(=O)Nc2ccc3c(c2)OCO3)c1C#N | . | . | . | . | . | . | / | /
Cc1cccc(-n2c(N)cc(=O)nc2SCC(=O)Nc2ccccc2)c1 | . | . | . | . | . | 45 | . | ?
O=C(O)c1ccccc1Sc1ncnc2sc3c(c12)CCC3 | . | . | . | . | . | 43 | . | .
CCOC(=O)CN1C(=O)S/C(=C/C=C/c2ccc(N(C)C)cc2)C1=O | 105 | 32 | . | . | . | . | . | ?
Cc1ccc(OCC(O)Cn2c(=N)n(Cc3ccccc3)c3ccccc32)cc1 (centres undefined) | . | . | . | . | . | . | / | /
Cc1ccccc1Nc1nn2c(=O)c3ccc(C(=O)NCc4ccccc4)cc3nc2s1 | . | . | . | . | . | . | / | /
COc1cccc(C2CC(c3ccc(NS(C)(=O)=O)cc3)=NN2C(=O)c2ccccc2)c1OC (centres undefined) | . | . | . | . | . | 50 | . | .
CC(=O)Nc1sc(/C(C#N)=C/c2ccc(Cl)c(Cl)c2)nc1-c1ccc(C)cc1 | 283 | 68 | . | -49 | . | . | . | 7.3µM
O=C(C1=C[C@@H](c2coc3ccccc3c2=O)C[C@@H](OCc2ccc(CO)cc2)O1)N1CCOCC1 | . | . | . | . | . | . | / | /
CCCCC(CC)C(=O)NCCc1ccc(S(N)(=O)=O)cc1 (centres undefined) | . | . | . | . | . | . | / | /
CCc1nn(-c2ccccc2)c2nc(-c3cccc(OC)c3)c3cc(OC)c(OC)cc3c12 | . | . | . | . | . | . | / | /
O=C(Cc1ccccc1)NCC(=O)N1CCCCC1 | . | . | . | . | . | 43 | . | .
NC(=O)c1ccc(F)cc1 | . | . | . | . | . | 59 | . | .
